# In ChEMBL document CHEMBL4513216, “Probing the Open Global Health Chemical Diversity Library for Multistage-Active Starting Points for Next-Generation Antimalarials” (ACS Infect Dis, 2020):
# Screen size: about 69,000 compounds; about 8,600 (12%) showed an effect of 50% or more. Shown is part of a subset that was picked to be rich in strong results.
# Tested on: Plasmodium berghei
# Assay: Screen against P. berghei liver stage (PbLuc), transformed with Luciferase, at 10uM
# Assay type: functional, HepG2
# Conditions: tested at 10 uM
row,Compound,INHIBITION [%]
1,O=C(Nc1cnn(CCN2CCOCC2)c1)c1ccccc1Cl,-13.4
2,O=C(c1ccnnc1)N1C[C@H]2CCC[C@@]2(COCc2ccccn2)C1,31.1
3,COc1cccc(C2SCC(=O)Nc3n[nH]cc32)c1OC(C)C (centres undefined),40
4,CC(NC(=O)CCn1cccn1)c1ccc2c(c1)OCCO2 (centres undefined),22.3
5,Cc1nn(C2CCS(=O)(=O)C2)c(C)c1CC(=O)NCc1ccccc1Cl (centres undefined),-8.9
6,O=C(Cc1ccc2c(c1)CCO2)N1CCN(c2ccncc2)CC1,15.3
7,O=C(O)CC(NC(=O)c1ccccc1OC(F)F)c1cccs1 (centres undefined),68.8
8,CC(=O)N1CCC2(CC1)CNc1ccc(F)cc12,36.2
9,CO[C@@H]1CCN(Cc2cnn(C)c2)[C@@H]2CN(Cc3cccnc3)C[C@@H]21,5.96
10,CCc1ncncc1C(=O)N1CCCC(n2nc(C)nc2C)C1 (centres undefined),-31.8
11,Cc1noc([C@@H]2C[C@H]3OCC[C@H]3N(S(=O)(=O)N(C)C)C2)n1,-13
12,O=C1NCC2(CCCN(C(=O)c3c[nH]nc3C3CCCCC3)C2)O1 (centres undefined),31.8
13,O=C1CC2(CCCNC2)C(=O)N1Cc1ccc(F)cc1 (centres undefined),4.06
14,CNc1cccc(C2CCCN(C(=O)c3ccn(C)n3)C2)n1 (centres undefined),26.3
15,Cc1nnsc1C(=O)N1CC(c2nc3ccccc3[nH]2)C1,49.4
16,Cc1nn(C)c(C)c1CCNC(C)c1ccc(-n2ccnc2C)cc1 (centres undefined),87.6
17,CCOc1cc(CN(C)CCOC)ccc1OC(F)F,43.5

row,Compound,INHIBITION [%]
1,CC(NC(=O)NCCCn1cncn1)c1ccc(C#N)cc1 (centres undefined),24.75
2,CCC(CC)(CNC(=O)OC(C)(C)C)NC(=O)C1CCCO1 (centres undefined),56.6
3,CNC(=O)N1CCC2(CC1)CNc1ccc(F)cc12,10.5
4,CCCc1nc(N[C@H]2COC[C@@H]2N2CCCCC2)c2cnn(C)c2n1,-19.8
5,CS(=O)(=O)N1CCC(c2nnc3ccc(C(=O)NC4CCC4)cn23)C1 (centres undefined),37.3
6,CC(Cn1ccnc1)NC(=O)N(C)Cc1ccc2c(c1)OCO2 (centres undefined),7.12
7,Cc1cnc(CCN(C)C(=O)c2ccc(O)nc2C)s1,60.2
8,NC(=O)c1sc2ccccc2c1C1CCN(S(=O)(=O)N2CCOCC2)C1 (centres undefined),-24.4
9,COCc1nc(N(C)C)ncc1C(=O)Nc1cc(C)cc(C)c1,35
10,CCCn1cnc2c(cnn2-c2cccc(C)c2C)c1=O,-70.6
11,Cc1nccc(N(C)Cc2ncc(-c3ccccc3C(=O)O)s2)n1,1.635
12,Fc1cnc(N2C[C@H]3CCC[C@@]3(COc3ccccn3)C2)nc1,76.6
13,Cn1cnc(S(=O)(=O)N2C[C@H]3CN(Cc4cccnc4)C[C@H]3C2)c1,49.1
14,CCn1nc(C)c(NC(=O)CN2CC[C@H](CO)[C@@H](O)C2)c1C,10.6
15,CSCC[C@@H]1CN2CCC[C@H]2CN1Cc1coc2ccc(C)cc2c1=O,40.09
16,CN1CCN(CCNC(=O)c2sccc2C2CC2)CC1,31.6
17,Cn1nc(Cn2cccn2)c2c1CN(C1CCOC1)C2 (centres undefined),-4.02
